Screening results: PubChem BioAssay, several laboratories
This is a sample that favours compounds with a hit; in the whole collection about 4% have one here.
GDH-TPI counter-1 = counter-screen for M. tuberculosis FBA inhibitors: GDH-TPI coupled enzymes | GDH-TPI coupled enzyme counterscreen, NADH absorbance | inhibition, % at 4.8 µM | 360,000 tested, 1.2% active | AID 588335; in the data active = inhibition above about 30%;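 note: 0% = DMSO wells and 100% = wells lacking the enzyme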
Mtb bLac sens = beta-lactam sensitization of Mtb H37Rv; 330,000 tested, 0.27% active; inhibition, % at 25 µM; M. tuberculosis H37Rv growth with meropenem, percent inhibition; AID 434955; call rule not given here;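 note: growth measured after seven days incubation then overnight dye step; 0% = bacteria only wells and 100% = bacteria with antibiotic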
RecA splice inh = Mtb RecA intein splicing inhibition | cell-free RecA intein splicing, fluorescence | inhibition, % (concentration not given with the values) | 290,000 tested, 0.75% active; in the data active = inhibition above about 30%;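 note: 0% = vehicle wells and 100% = reference inhibitor control wells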
FBA Mtb inh = Mtb fructose-bisphosphate aldolase inhibition | P9WQA3 | inhibition, % at 1 µM | purified M. tuberculosis FBA, fluorescence read-out | 360,000 tested, 2.3% active;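 note: 0% = vehicle and 100% = reference inhibitor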
Target sequence (P9WQA3 whole entry, looked up): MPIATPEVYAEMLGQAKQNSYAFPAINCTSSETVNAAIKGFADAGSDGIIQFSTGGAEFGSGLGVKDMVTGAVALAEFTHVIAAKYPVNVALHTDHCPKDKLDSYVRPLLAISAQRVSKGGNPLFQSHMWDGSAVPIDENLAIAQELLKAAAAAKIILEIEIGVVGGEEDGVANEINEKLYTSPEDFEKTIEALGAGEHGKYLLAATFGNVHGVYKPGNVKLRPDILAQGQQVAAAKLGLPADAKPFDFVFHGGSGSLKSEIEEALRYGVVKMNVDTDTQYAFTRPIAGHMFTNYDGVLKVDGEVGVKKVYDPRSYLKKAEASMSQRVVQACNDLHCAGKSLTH
Mtb UGM inh = blocks M. tuberculosis UGM enzyme | 320,000 tested, 0.06% active | purified UGM, fluorescence polarization probe displacement | P9WIQ1 | inhibition, % at 10 µM | AID 504406; in the data active = inhibition above about 10%, passing the limit was not always enough
Rv3671c inh = inhibits the M. tuberculosis serine protease Rv3671c; inhibition, % at 5.96 µM; 320,000 tested, 0.048% active; in the data active = inhibition above about 38%;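 note: extracellular domain of Rv3671c used as enzyme; 0% = enzyme with DMSO and 100% = no enzyme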
Mtb FBA inh conf = confirmation of M. tuberculosis fructose-bisphosphate aldolase inhibitors. shares compounds with FBA Mtb inh. purified M. tuberculosis FBA, fluorescence read-out. inhibition, % at 1 µM. 5,600 tested, 78% active. AID 651616;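 note: 0% = vehicle wells and 100% = reference inhibitor wells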
GDH-TPI counter-2 = GDH-TPI inhibition counter-screen for FBA inhibitors | shares compounds with FBA Mtb inh | GDH-TPI coupled enzyme counterscreen, fluorescence | inhibition, % at 1 µM | 5,600 tested, 81% active | AID 652141; in the data active = inhibition above about 10%
Numbers without * were called inactive; i = inactive; . = no result given; + = active, no number. Cut-off read from the data, not from the text of the source, unless noted: active = inhibition above about 27%; inactive = the rest.

SMILES	GDH-TPI counter-1	Mtb bLac sens	RecA splice inh	FBA Mtb inh	Mtb UGM inh	Rv3671c inh	Mtb FBA inh conf	GDH-TPI counter-2
COc1ccccc1N1CCN(C(=O)c2coc(=O)c(Br)c2)CC1	15.3	-3.0	-0.9	84.4*	3.8	-6.5	+	+
O=C(NCc1cc2ccccc2[nH]1)C1CCC(=O)N(CCCN2CCCC2=O)C1 (stereo not given)	4.8	-6.8	2.4	30.0*	3.5	-2.4	62.4*	32.2*
O=c1[nH][nH]c(C(F)(F)F)c1C=Nc1ccccc1	1.4	-5.9	.	1.1	0.9	5.6	.	.
Cc1cc(=O)n2cc(-c3ccccc3)nc2[nH]1	6.4	-1.7	3.9	89.0*	-0.4	-7.9	121.5*	94.3*
Cc1cccc2[nH]c(CCNC(=O)C3CCC(=O)N(CCc4cccc(F)c4)C3)nc12 (stereo not given)	-1.7	-4.3	2.4	-2.1	0.4	-2.8	.	.
COC(=O)N1C(=O)[C@](c2ccccc2)(C(C)C)N1C(=O)OC	6.2	-3.1	-0.7	1.4	3.2	-2.5	.	.
O=S(=O)(c1cccs1)N1CN(CC2CCCO2)c2nc3ccccc3nc21 (stereo not given)	21.2	5.3	0.2	51.3*	-3.6	-1.7	70.3*	58.1*
CCN(CC)C(=O)COc1ccc2c3c(c(=O)oc2c1C)CCCC3	10.4	99.2	0.0	63.7*	1.1	-3.2	+	+
CS(=O)(=O)N(CC(=O)N1CCN(Cc2ccccc2)CC1)c1cccc([N+](=O)[O-])c1	-11.1	-11.1	-2.1	-2.5	0.7	-0.2	.	.
CC(C)c1ccc(NC2=CC(=O)CC(C)(C)C2)cc1	7.9	2.9	0.3	2.0	0.1	1.7	.	.
Cc1cccc(C(C)C)c1NS(=O)(=O)c1cn(C)nc1C	-4.4	-4.2	-1.4	1.3	1.6	4.8	.	.
CN(C)CCCNC(=O)C[C@H]1C[C@H](C(=O)N2CCOCC2)[C@@]2(C)c3[nH]c4cc(-c5ccco5)ccc4c3CCN2C1=O	12.5	.	.	33.1*	.	.	135.4*	109.7*
N#Cc1cccc(C#N)c1NCC1CCCO1 (stereo not given)	12.7	3.6	2.4	96.7*	0.8	5.5	184.5*	121.7*
CC(=O)c1ccc(S(=O)(=O)NCC(=O)N2CCN(C/C=C/c3ccccc3)CC2)cc1	1.9	-0.3	.	4.1	-1.6	-8.1	.	.
COc1cc(NC(=O)Nc2nc(C(N)CCc3ccccc3)cs2)cc(OC)c1OC (stereo not given)	2.7	.	.	-2.0	.	.	.	.
O=C(Oc1ccc2c3c(c(=O)oc2c1)CCCC3)c1cccs1	6.6	86.3	8.1	81.6*	0.1	-7.3	+	+
C=CCc1cc(/C=C2/NC(=S)NC2=O)cc(OC)c1O	16.3	48.1	0.4	-11.2	3.6	6.6	.	.
COc1ccccc1NC(=O)c1coc(=O)c(Br)c1	5.5	-1.8	2.4	62.7*	-1.2	-7.3	52.1*	46.1*
CSc1nc(-c2ccc(Cl)cc2)nn1C(=O)c1ccccc1	4.9	-2.7	4.3	0.3	1.5	1.0	.	.
Cc1ccc2nc(-c3ccco3)c(Cc3ccccc3)n2c1	.	.	.	36.1*	.	.	181.1*	107.8*
CCc1cc(=S)n2c([nH]c3ccccc32)c1C#N	-0.9	-4.3	-17.4	8.8	-0.3	8.2	.	.
Cc1ccc(S(=O)(=O)c2c(N)n(NC(=O)c3ccco3)c3nc4ccccc4nc23)cc1	19.1	4.7	3.8	35.5*	0.2	-4.6	-3.3	0.3
CCOC(=O)c1sc(-c2ccc(OC)cc2)cc1NC(C)=O	18.9	.	-0.3	78.7*	.	.	152.8*	134.4*
Cc1c(NC(=O)C(C)C)cccc1-c1nc2ncccc2o1	8.6	3.4	-1.4	28.7*	-1.9	7.3	-7.4	-7.5
COc1ccc(C(=O)N/C(=C\c2cn(S(=O)(=O)N(C)C)c3ccccc23)C(=O)N2CCCC2)cc1	-0.9	.	.	1.5	.	.	.	.
SMILES	GDH-TPI counter-1	Mtb bLac sens	RecA splice inh	FBA Mtb inh	Mtb UGM inh	Rv3671c inh	Mtb FBA inh conf	GDH-TPI counter-2
O=C(NC1CCCCC1)N(CCN1CCOCC1)Cc1cc2cc3c(cc2[nH]c1=O)OCCO3	18.2	0.4	-2.7	30.5*	-0.6	5.0	98.5*	79.1*
CN(C)C(CNC(=O)c1cc(S(=O)(=O)N(C)c2ccc(F)cc2)ccc1Cl)c1cccs1 (stereo not given)	3.5	.	.	0.9	.	.	.	.
Cc1ccc(S(=O)(=O)c2cc3c(=O)n4cccc(C)c4nc3n(Cc3ccncc3)c2=N)cc1	-0.5	-4.4	-7.2	4.6	2.4	-8.9	.	.
CCCCN(CC)CCNC(=O)c1cc2c(=O)n(C)c3ccccc3c2s1	15.1	-3.5	-0.8	49.4*	-0.4	-4.7	180.9*	144.4*
Cc1[nH]nc2c1C(Cc1ccccc1)C(C#N)=C(N)O2 (stereo not given)	2.7	-4.6	26.8	-2.7	-3.2	-3.6	.	.
COc1ccc(CN2CCN(Cc3ccc(Br)cc3)CC2)c(OC)c1OC	-0.9	6.9	-0.8	2.8	1.7	1.4	.	.
C=CCOc1cccn2c(N(C)C(=O)c3ccc(OC)cc3)c(CC)nc12	4.4	.	.	-1.4	.	.	.	.
CCc1ccccc1NC(=O)C1CCCN(c2nccc(C)n2)C1 (stereo not given)	5.9	4.2	1.9	9.7	-1.1	-1.6	.	.
Cc1ccc(S(=O)(=O)c2c(N)n(Cc3ccco3)c3nc4ccccc4nc23)cc1	30.6*	56.8	-22.4	81.9*	0.3	-28.2	38.6*	29.8*
O=S(=O)(Nc1cccc(-c2cn3c(n2)SCC3)c1)c1cccs1	0.0	7.8	1.1	32.1*	1.4	-19.0	97.8*	96.3*
CC1(C(=O)NCc2cccc(Cl)c2)Cc2c(-c3ccc4c(c3)OCO4)ccnc2O1 (stereo not given)	9.7	.	.	29.8*	.	.	18.6	20.7*
Cc1ccccc1NC(=O)Nc1nc(CN)cs1	0.0	.	.	-1.4	.	.	.	.
COc1cccc2c1cc1c(=O)n(CC(=O)N3CCCC3)nc(C)n12	-1.7	.	.	79.7*	.	.	8.5	2.3
COC(=O)CCCCCN1C(=O)NC(C2CC2)C(C(=O)OCc2ccccc2)=C1C (stereo not given)	5.2	5.5	1.5	3.1	0.3	3.3	.	.
O=C(CCN1C(=O)/C(=C/c2cccs2)SC1=S)Nc1ccc(O)cc1	3.4	3.2	8.1	-4.7	6.0	-34.8	.	.
COc1cc(Br)cc2cc(C(=O)NCC3CCCO3)c(=O)oc12 (stereo not given)	3.6	24.0	-1.4	1.8	3.0	-3.8	.	.
O=[N+]([O-])c1ccc(N2CCCC2)c([N+](=O)[O-])c1	7.1	.	.	29.1*	.	.	181.9*	123.3*
S=c1[nH]nc(-c2ccccc2)n1CC1CCCO1 (stereo not given)	-0.8	-6.3	.	6.8	0.5	1.2	.	.
O=C1Nc2ccc(S(=O)(=O)N(CCO)CCO)c3cccc1c23	8.5	3.6	-1.7	32.1*	1.4	.	-0.5	-5.4
COc1cc(OC)c(C2=NOC(C(=O)Nc3ccc4c(c3)OCO4)C2)cc1Cl (stereo not given)	0.6	3.1	5.0	57.1*	0.9	2.7	52.8*	42.4*
CC(OC(=O)c1ccc(Br)o1)C(=O)NCC1CCCCC1 (stereo not given)	-2.9	-1.2	.	5.2	-0.4	-4.0	.	.
Fc1ccccc1-c1nc2nc3ccccc3nc2n1CC1CCCO1 (stereo not given)	58.6*	-4.8	2.2	59.5*	-0.4	3.1	-2.0	-3.2
